Assay outcomes from PubChem.
D2 antag = antagonists of human D2 dopamine receptor; inhibition, % at 10 µM; 2% of 340,000 active; HEK293 TREx D2 cells, calcium flux, dopamine EC80; in the data active = inhibition above about 30%; inactive = below that, where a call was filed; also: 0% is about no effect
Target sequence (P14416 whole entry, looked up): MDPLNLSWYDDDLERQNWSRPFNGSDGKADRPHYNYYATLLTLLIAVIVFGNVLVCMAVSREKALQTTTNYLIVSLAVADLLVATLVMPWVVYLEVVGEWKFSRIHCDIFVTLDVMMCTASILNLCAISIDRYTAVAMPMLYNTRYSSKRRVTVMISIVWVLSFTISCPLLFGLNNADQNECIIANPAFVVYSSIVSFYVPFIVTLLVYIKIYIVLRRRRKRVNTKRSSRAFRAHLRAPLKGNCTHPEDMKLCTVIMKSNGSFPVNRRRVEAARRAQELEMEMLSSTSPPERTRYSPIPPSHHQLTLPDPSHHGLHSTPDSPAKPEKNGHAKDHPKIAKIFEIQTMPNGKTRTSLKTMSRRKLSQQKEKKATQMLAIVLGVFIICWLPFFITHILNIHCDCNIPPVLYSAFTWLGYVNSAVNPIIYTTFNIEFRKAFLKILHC
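Cells plated overnight at 30 C with tetracycline; no-wash calcium dye, 30–90 min RT; 10 s baseline; compound pinned; 180 s read; EC80 dopamine added; another 180 s read.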
D2 ag-1 = human D2 receptor agonism in beta-arrestin assay | activation, % (test concentration not listed) | DiscoveRx PathHunter D2 beta-arrestin, luminescence, 90 min; 100% = 57 uM dopamine signal | 0.084% of 360,000 active | AID 624465; in the data active = activation above about 40%; inconclusive = between about 15% and that limit
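Agonist mode: compounds alone added to overnight-plated D2 PathHunter cells for 90 min at 37 C, with 57 uM final dopamine (EC100) defining full response. Beta-arrestin recruitment detected by chemiluminescent reagent, read after 1 h at ambient temperature.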
D2 PAM-1 = human D2 receptor positive allosteric modulation | DiscoveRx D2 beta-arrestin cells, luminescence, 90 min; 100% = 57 uM dopamine signal | AID 624464 | 0.23% of 360,000 active | potentiation, % (test concentration not listed); in the data active = potentiation above about 50%; inconclusive = mostly about 30% to 49%
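PathHunter D2 cells, attached overnight at 37 deg C, received compound in DMSO plus dopamine at EC20 (50 nM final) for 90 min at 37 deg C. Beta-arrestin recruitment was read as luminescence after 1 h with detection reagent at ambient temperature.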
D2 PAM-2 = positively modulates the human D2 dopamine receptor allosterically. potentiation, % at 10 µM. AID 485347. HEK293 T-REx D2, calcium flux, EC20 dopamine potentiation. 0.34% of 340,000 active;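 active = potentiation over 3 SD above the plate norm, cut at about 30% in these data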; also: 0% is about no effect
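Calcium flux readout, no-wash dye, 1 read/s. Inducible HEK293 Trex D2 line, overnight 30 C. Compound alone 180 s (agonist flags), then EC20 dopamine, another 180 s to score potentiation.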
D2 ag-2 = activates the human D2 dopamine receptor. 0.53% of 340,000 active. HEK293 T-REx D2 cells, calcium flux agonist mode. activation, % at 2 µM. P14416. AID 485358;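 active = activation over 3 SD above normal in the single-dose calcium agonist read, cut at about 30% in these data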; also: 0% is about no effect
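HEK293 Trex D2 cells, tetracycline-induced, o/n 30 C 5% CO2; no-wash Ca dye, RT 30–90 min; 10-cycle baseline, 23 nl cpd added, kinetic Ca read 180 s; agonist hits = positive Ca response.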
The depositor's hits bear a star; u = inconclusive; x = not tested or not shown. Sampled rows, rich in hits. Any-hit rate of the full collection: about 2.4%.

SMILES	D2 antag	D2 ag-1	D2 PAM-1	D2 PAM-2	D2 ag-2
Cc1ccc(CN2C(=O)c3ccccc3Sc3ccc(C(=O)NCc4ccco4)cc32)cc1	x	x	x	7	0
COC(=O)c1sccc1NC(=O)Nc1ccc(Cl)c(Cl)c1	44*	5	-15	-6	0
Clc1ccc(CN2CCC(c3nc4ccc(Cl)cc4[nH]3)CC2)cc1	82*	-1	-37	-30	0
COCc1c(C(=O)N2CCN(Cc3ccc(C#N)cc3)CC2)oc2ccccc12	5	-3	-4	4	0
CCOc1ccc(CNC(=O)c2cnc3sc(N(CC)CC)nn3c2=O)cc1OC	x	x	x	-6	0
N#C/C(=C\c1ccc(-c2ccc(C(=O)O)cc2)o1)C(=O)Nc1ccccc1C(=O)O	x	x	x	5	0
Cc1ccc(NC(=O)CCn2c(=O)[nH]c3ccsc3c2=O)cc1	11	-3	3	17	0
Cc1ccccc1NC(=O)CSC1=C(C#N)C(c2ccsc2)CC(=O)N1 (configuration not stated)	37*	-2	0	-1	1
Cc1cccc(-c2noc(CN(C(=O)COc3ccc(Br)cc3C)C(C)C)n2)c1	x	x	x	-1	x
Cc1ccc(S(=O)(=O)CCC(=O)OCC(=O)N2c3ccccc3NC(=O)C2(C)C)cc1	90*	-3	-15	6	0
O=C(COC(=O)COc1ccccc1)NC12CC3CC(CC(C3)C1)C2	34*	-2	-4	19	0
Oc1sc(C=Nc2ccccc2)c2ccccc12	-11	6	24	-2	36*
N/C(Cc1ccc(Cl)cc1)=N\OC(=O)c1ccc2ccccc2c1	-19	u	168*	6	0
COc1ccc(Cl)cc1NC(=O)c1sc(-n2nc(C)c(Cc3ccccc3)c2C)nc1C	x	x	x	-8	2
Cc1cc2ccccc2n1CCNC(=O)COc1ccccc1	39*	-6	-18	-18	0
CC(C(=O)Nc1ccccc1)N1CCN(c2ccccn2)CC1 (configuration not stated)	11	14	-1	-15	40*
Cc1cc(C(=O)Nc2ccc(N3CCOCC3)cc2)c2ccccc2n1	-1	0	4	12	1
Cc1c(C)n(C(=O)CN2CCN(c3ccccc3)CC2)c2ccccc12	-7	-4	-9	19	1
Cn1c(COc2ccccc2)nnc1SCc1cc(=O)[nH]c2ccccc12	39*	1	1	2	1
CC(C)(CNC(=O)c1ccc(Br)o1)N1CCOCC1	7	-2	-17	8	0
COc1c(Br)cc(Br)cc1/C=N/NC(=O)c1ccncc1	93*	2	-32	-20	1
CCOc1ccc(NC(=O)CCN2CCN(C)CC2)cc1	-13	3	-6	18	0
CN1CCN(C2=Nc3cc(F)ccc3Cc3ccccc32)CC1	33*	x	x	-26	1
O=C(Nc1ccc(C(F)(F)F)cc1Cl)c1ccc(Cn2cc(Br)cn2)o1	37*	2	-6	-22	2
Cc1cc(F)ccc1NC(=O)C1CCC(CNS(=O)(=O)c2ccc3c(c2)CCCC(=O)N3)CC1 (configuration not stated)	x	x	x	3	0
SMILES	D2 antag	D2 ag-1	D2 PAM-1	D2 PAM-2	D2 ag-2
CCCCc1nn2c(=O)cc(COC(=O)c3cccc(NC(=O)c4cccc(Cl)c4)c3)nc2s1	x	x	x	0	1
COC(=O)c1ccc(NC(=O)C2CC(=O)OC2c2ccccc2)cc1 (configuration not stated)	35*	-5	-6	-15	0
Cc1ccc(C2CC(=O)N(Cc3ccccc3)c3c2c(C)nn3-c2nc(C)cc(C)n2)cc1 (configuration not stated)	x	x	x	12	x
C=CCN1C=CC(=CC=C(C#N)C#N)C=C1	7	0	-17	6	53*
CCCS(=O)(=O)N1CC(=O)N(c2ccccc2F)C(C)(C(=O)NC2CCCCCC2)C1 (configuration not stated)	x	x	x	-7	0
Cc1ccccc1C(=O)OCCN(C)Cc1ccccc1	32*	-5	-16	-21	-2
Nc1cc(Cl)ccc1C(=O)OCC(=O)NC1CCCCCCC1	35*	4	5	0	0
CC(=O)c1ccc(NC(=O)C[n+]2cccc(C)c2)cc1	37*	-2	-3	8	0
CC(=O)c1sc(N/N=C\c2cccc(Br)c2)nc1C	-19	u	92*	7	2
O=C(NCCCn1ccnc1)C(=O)NCC(c1ccco1)N1CCN(c2ccc(F)cc2)CC1 (configuration not stated)	7	3	-11	1	4
Cc1cccc(N2CCN(Cc3ccoc3)CC2)c1C	67*	-2	-31	-26	0
O=C(O)COc1ccc2c3c(c(=O)oc2c1)CCC3	39*	-5	-20	2	0
CC(C)CCNC(=O)c1cccc(Nc2nc3ccccc3n3nnnc23)c1	x	x	x	0	x
Cn1c(=O)c2cc(S(=O)(=O)NCCC(=O)N3CC=C(c4ccccc4)CC3)ccc2n(C)c1=O	3	-2	-11	-20	3
Cc1ccc(C(=O)c2c(N)c(-c3nc(-c4ccc5c(c4)OCO5)cs3)c3ccccn23)cc1C	x	x	x	0	0
COc1ccc(C(CNC(=O)c2oc3ccc(Br)cc3c2C)N2CCCCC2)cc1 (configuration not stated)	-25	4	-32	-14	0
Cc1ccc(NC(=O)c2ccc(F)c(S(=O)(=O)NCCc3ccccc3)c2)cc1F	x	x	x	1	1
CCCCC(=O)Nc1ccc2oc(-c3cccnc3)nc2c1	5	-3	13	-7	-1
CN1CCN(CCCN2c3ccccc3Sc3ccc(S(=O)(=O)N(C)C)cc32)CC1	82*	-6	-37	-23	1
CC(=O)C1=C(C)NC(C)=C(C(C)=O)C1c1cccs1	-10	-4	6	7	0
COc1ccccc1N1CCN(C(=O)c2c(C)noc2C)CC1	-12	4	-1	10	0
O=C(c1cc(COc2c(F)cccc2F)on1)N1CCC(c2ccccc2Cl)C1 (configuration not stated)	-1	-2	-14	32*	0
Cc1ccc(C(=O)O/N=C(\N)c2cccc([N+](=O)[O-])c2)cc1	-5	u	60*	0	1
CCOC(=O)C1=C(CS(=O)(=O)c2ccc(F)c(C)c2)NC(=O)NC1c1ccccc1OC (configuration not stated)	x	x	x	-3	2
O=C(NC1CC2CCCC(C1)N2Cc1cccs1)c1ccc([N+](=O)[O-])cc1 (configuration not stated)	57*	x	x	-21	1
